Drawing on PubChem BioAssay (Tox21), this text covers Potency for 9 compounds.

Test [1] is described as follows: qHTS assay to identify aromatase inhibitors - cell viability counter screen (AID 743084).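 Further: cells stimulated with testosterone during compound exposure; nearly all actives have a fitted effect of over 55% in size.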
The target of test [2] is Aryl hydrocarbon receptor (Homo sapiens) (UniProt P35869). The test can be described thus: qHTS assay to identify small molecule that activate the aryl hydrocarbon receptor (AhR) signaling pathway (AID 743085).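 Further: HG2L7.5c1 human HepG2 liver cells with stably integrated DRE-driven firefly reporter; series mostly up to about 70 µM; nearly all actives have a fitted effect of over 15% in size.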 The essentials: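 HepG2 cells stably carrying a 20-DRE firefly luciferase reporter (HG2L7.5c1) treated with compound for 24 hr at 37C. Luciferase read by ONE-Glo luminescence, with CellTiter-Fluor viability read first.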

Test [3] in a line: qHTS assay to identify small molecule that activate the aryl hydrocarbon receptor (AhR) signaling pathway - cell viability counter screen (AID 743086). Further: series mostly up to about 70 µM; nearly all actives have a fitted effect of over 45% in size. The essentials:
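HepG2-AhR-luc (HG2L7.5c1) cells, 4000/well, were preincubated 5 h at 37C, exposed to compound in qHTS format for 24 hr at 37C, then given CellTiter-Fluor for 30 min; viability was read as fluorescence in the reporter wells.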

The target in test [4] is Peroxisome proliferator-activated receptor gamma (Homo sapiens) (UniProt P37231). The test can be described thus: qHTS assay to identify small molecule agonists of the peroxisome proliferator-activated receptor gamma (PPARg) signaling pathway (AID 743094; active means well fitted activation curve with a large enough effect in the signal ratio in the repeat runs, not every such curve was filed as active; the % refers to the signal ratio). The method in brief:
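Stably transfected HEK293H cells (GeneBLAzer PPARg UAS-bla) were incubated with test substances for 17 h at 37C after a 5 h pre-incubation; beta-lactamase activity was then detected by FRET substrate fluorescence.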

The target is the same in test [5]. The test can be described thus: qHTS assay to identify small molecule antagonists of the peroxisome proliferator-activated receptor gamma (PPARg) signaling pathway (AID 743191; calls by dose curve; further: series mostly up to about 63 µM; nearly all actives have a fitted effect of over 30% in size). The essentials: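 GeneBLAzer PPARg UAS-bla HEK293H cells carrying a UAS-driven beta-lactamase reporter were plated at 3000 cells/well, preincubated 5 h at 37C, then given compound for 17 h at 37C; LiveBLAzer B/G FRET substrate was read after 1 h at room temperature.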

A short description of test [6]: qHTS assay for small molecule agonists of the antioxidant response element (ARE) signaling pathway (AID 743202; active means well fitted activation curve with a large enough effect in the signal ratio in the repeat runs, not every such curve was filed as active; the % refers to the signal ratio; further: potency means the concentration at half of the fitted maximal effect). The method in brief: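 Read-out: LiveBLAzer B/G FRET substrate fluorescence after 2 h at room temperature, following 16 h compound treatment at 37 C of HepG2 cells carrying an ARE-driven beta-lactamase reporter.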
Test [7] in a line: qHTS assay for small molecule agonists of the antioxidant response element (ARE) signaling pathway - cell viability counter screen (AID 743203; calls by dose curve; further: nearly all actives have a fitted effect of over 55% in size). The method in brief: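 Cells (ARE-bla HepG2, 2,000/well) receive DMSO-dissolved compounds after a 5 hrs rest. Plates incubate 16 hrs at 37C/5% CO2. CellTiter-Glo luminescence is then recorded after 30 min at room temperature.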
Test [8] in a line: qHTS assay for small molecule activators of the heat shock response signaling pathway - cell viability counter screen (AID 743209). Further: nearly all actives have a fitted effect of over 50% in size. The method in brief: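 Quantitative HTS format, Tox21 10K library. HeLa cells carrying an HSE-driven beta-lactamase reporter were treated 5 h at 37 C, then assessed for viability by CellTiter-Glo luminescence.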
A short description of test [9]: qHTS assay for small molecule activators of the heat shock response signaling pathway (AID 743210; active means well fitted activation curve with a large enough effect in the signal ratio in the repeat runs, with a control signal flat, not every such curve was filed as active; the % refers to the signal ratio; further: series mostly up to about 63 µM). The method in brief:
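HSE-bla HeLa cells (beta-lactamase reporter under heat shock response elements) were exposed to compounds for 5 h at 37 C, then loaded with LiveBLAzer B/G FRET substrate for 2.5 h at room temperature before fluorescence reading.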

A short description of test [10]: qHTS assay to identify small molecule agonists of the peroxisome proliferator-activated receptor delta (PPARd) signaling pathway - cell viability counter screen (AID 743211). Further: nearly all actives have a fitted effect of over 55% in size. The essentials:
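PPARd-bla HEK293H cells (3000/well) were pre-incubated 5 h at 37 C, then exposed to compound for 17 h at 37 C. After 2 h with LiveBLAzer substrate, CellTiter-Glo was added to the same wells; luminescence read after 30 min at room temperature.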

Test [11] addresses Peroxisome proliferator-activated receptor delta (Homo sapiens) (UniProt Q03181). Kind of test: qHTS assay to identify small molecule agonists of the peroxisome proliferator-activated receptor delta (PPARd) signaling pathway (AID 743212; calls by dose curve). The method in brief:
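GeneBLAzer PPARd UAS-bla HEK293H cells (beta-lactamase reporter under UAS control), plated and rested 5 h at 37 C, then exposed to compounds in DMSO at 37 C; LiveBLAzer B/G FRET substrate added, 2 h room temperature, fluorescence read.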

The nature of test [12]: qHTS assay to identify small molecule antagonists of the peroxisome proliferator-activated receptor delta (PPARd) signaling pathway - cell viability counter screen (AID 743213). Further: nearly all actives have a fitted effect of over 50% in size. Further: potency means the concentration at half of the fitted maximal effect. The essentials: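 In this counter screen, HEK293H cells carrying a UAS-beta-lactamase reporter are co-treated with test compounds and 300 nM L165041 (final) for 17 h at 37 C; cell viability is quantified by CellTiter-Glo luminescence.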

Test [13] addresses Peroxisome proliferator-activated receptor delta (Homo sapiens) (UniProt Q03181). Kind of test: qHTS assay to identify small molecule antagonists of the peroxisome proliferator-activated receptor delta (PPARd) signaling pathway (AID 743215; active means well fitted inhibition curve with a large enough effect in the signal ratio in the repeat runs, not every such curve was filed as active; the % refers to the signal ratio;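 further: cells stimulated with agonist L165041 at 300 nM final during compound exposure; series mostly up to about 62 µM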). The method in brief:
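Antagonist-mode beta-lactamase reporter screen: HEK293H cells with UAS-bla under PPARd control, stimulated by 300 nM L165041 (final) alongside test compound for 17 h at 37 C, then FRET fluorescence after 2 h substrate incubation.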

Test [14] is described as follows: qHTS assay to identify small molecule agonists of the farnesoid-X-receptor (FXR) signaling pathway - cell viability counter screen (AID 743218). Further: nearly all actives have a fitted effect of over 45% in size. The essentials:
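In GeneBLAzer FXR-UAS-bla HEK 293T cells, compounds act for 16 h at 37 C. Cell viability is then scored in the reporter wells by CellTiter-Glo, 30 min at RT, luminescence.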

The target in test [15] is Bile acid receptor (Homo sapiens) (UniProt Q96RI1). The test can be described thus: qHTS assay to identify small molecule agonists of the farnesoid-X-receptor (FXR) signaling pathway (AID 743220; active means well fitted activation curve with a large enough effect in the signal ratio in the repeat runs, not every such curve was filed as active; the % refers to the signal ratio). The essentials:
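Beta-lactamase reporter under UAS control in GeneBLAzer FXR HEK 293T cells (5000/well) measured with LiveBLAzer FRET substrate after 2 h at room temperature. Compound exposure lasted 16 h at 37C.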

Test [16] in a line: qHTS assay to identify small molecule antagonists of the farnesoid-X-receptor (FXR) signaling pathway - cell viability counter screen (AID 743221; active means well fitted cell-killing curve with a large enough effect in the repeat runs, not every such curve was filed as active; further: nearly all actives have a fitted effect of over 50% in size). The method in brief:
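GeneBLAzer FXR-UAS-bla HEK 293T cells, compound plus chenodeoxycholic acid (50 uM final), 16 h at 37 C. CellTiter-Glo added to the same wells after the beta-lactamase read; luminescence read after 30 min at room temperature as viability.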

The target of test [17] is Vitamin D3 receptor (Homo sapiens) (UniProt P11473). Kind of test: qHTS assay to identify small molecule agonists of the vitamin D receptor (VDR) signaling pathway (AID 743222; calls by dose curve). The essentials: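 Agonist activity measured in VDR-bla reporter cells. Exposure 16 h, 37C, 5% CO2; detection by B/G FRET substrate, 2 h RT.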
For test [18] the target is unchanged. The test can be described thus: qHTS assay to identify small molecule antagonists of the vitamin D receptor (VDR) signaling pathway (AID 743223; active means well fitted inhibition curve with a large enough effect in the signal ratio in the repeat runs, not every such curve was filed as active; the % refers to the signal ratio). The method in brief:
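VDR-bla cells were treated with compound plus 3 nM final 1alpha,25-dihydroxyvitamin D3 for 16 h at 37C. Beta-lactamase reporter read by B/G FRET substrate fluorescence after 2 h at room temperature. qHTS format.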

The nature of test [19]: qHTS assay to identify small molecule antagonists of the peroxisome proliferator-activated receptor gamma (PPARg) signaling pathway - cell viability counter screen (AID 743194). Further: nearly all actives have a fitted effect of over 55% in size. The essentials: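 PPARg-UAS-bla HEK293H cells were plated, rested 5 h at 37 C, then treated with compounds plus rosiglitazone (50 nM final) for 17 h at 37 C; viability was then read by CellTiter-Glo luminescence after 30 min at room temperature.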

Test [20] addresses Bile acid receptor (Homo sapiens) (UniProt Q96RI1). The test can be described thus: qHTS assay to identify small molecule antagonists of the farnesoid-X-receptor (FXR) signaling pathway (AID 743217; active means well fitted inhibition curve with a large enough effect in the signal ratio in the repeat runs, not every such curve was filed as active; the % refers to the signal ratio). The essentials:
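Beta-lactamase reporter under UAS control in HEK 293T cells; compound exposure 16 h at 37 °C in the presence of chenodeoxycholic acid (50 uM final); signal from B/G FRET substrate after 2 h at room temperature.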

The structures appear in SMILES notation. Records with an inconclusive call do not appear. Activity calls are given as the source filed them. Unless noted, the call rests on the fitted dose curve; in most records, active means well fitted curve in the direction sought with a large enough effect in the repeat runs; inconclusive means weak or mixed curves; inactive means no such curve, though single readings can be large; an effect the other way counts as inactive or inconclusive.

Chain of Peroxisome proliferator-activated receptor gamma (Homo sapiens) (P37231 whole entry, looked up): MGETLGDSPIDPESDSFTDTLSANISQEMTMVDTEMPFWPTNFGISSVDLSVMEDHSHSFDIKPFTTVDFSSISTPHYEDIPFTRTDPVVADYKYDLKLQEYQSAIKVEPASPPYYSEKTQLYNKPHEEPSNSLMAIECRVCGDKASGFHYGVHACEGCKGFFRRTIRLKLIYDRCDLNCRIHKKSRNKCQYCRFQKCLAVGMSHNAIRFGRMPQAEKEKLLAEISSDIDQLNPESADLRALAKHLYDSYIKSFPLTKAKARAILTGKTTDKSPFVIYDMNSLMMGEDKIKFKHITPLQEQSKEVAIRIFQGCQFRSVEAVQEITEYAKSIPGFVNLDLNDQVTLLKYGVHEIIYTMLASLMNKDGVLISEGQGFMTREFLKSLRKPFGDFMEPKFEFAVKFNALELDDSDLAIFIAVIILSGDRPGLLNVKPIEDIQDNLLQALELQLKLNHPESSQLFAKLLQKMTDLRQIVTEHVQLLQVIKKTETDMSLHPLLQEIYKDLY
Chain of Vitamin D3 receptor (Homo sapiens) (P11473 whole entry, looked up): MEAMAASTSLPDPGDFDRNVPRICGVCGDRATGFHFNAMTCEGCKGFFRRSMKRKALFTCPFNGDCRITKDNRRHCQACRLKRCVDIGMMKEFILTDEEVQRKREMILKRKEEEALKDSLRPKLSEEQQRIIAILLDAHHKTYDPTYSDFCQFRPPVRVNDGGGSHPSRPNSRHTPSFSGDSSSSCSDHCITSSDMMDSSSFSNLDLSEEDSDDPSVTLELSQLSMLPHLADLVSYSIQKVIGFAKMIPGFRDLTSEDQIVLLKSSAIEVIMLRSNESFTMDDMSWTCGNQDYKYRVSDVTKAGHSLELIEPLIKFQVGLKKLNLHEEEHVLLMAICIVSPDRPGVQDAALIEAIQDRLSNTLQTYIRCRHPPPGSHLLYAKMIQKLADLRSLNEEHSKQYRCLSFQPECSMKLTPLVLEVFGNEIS
Chain of Aryl hydrocarbon receptor (Homo sapiens) (P35869 whole entry, looked up): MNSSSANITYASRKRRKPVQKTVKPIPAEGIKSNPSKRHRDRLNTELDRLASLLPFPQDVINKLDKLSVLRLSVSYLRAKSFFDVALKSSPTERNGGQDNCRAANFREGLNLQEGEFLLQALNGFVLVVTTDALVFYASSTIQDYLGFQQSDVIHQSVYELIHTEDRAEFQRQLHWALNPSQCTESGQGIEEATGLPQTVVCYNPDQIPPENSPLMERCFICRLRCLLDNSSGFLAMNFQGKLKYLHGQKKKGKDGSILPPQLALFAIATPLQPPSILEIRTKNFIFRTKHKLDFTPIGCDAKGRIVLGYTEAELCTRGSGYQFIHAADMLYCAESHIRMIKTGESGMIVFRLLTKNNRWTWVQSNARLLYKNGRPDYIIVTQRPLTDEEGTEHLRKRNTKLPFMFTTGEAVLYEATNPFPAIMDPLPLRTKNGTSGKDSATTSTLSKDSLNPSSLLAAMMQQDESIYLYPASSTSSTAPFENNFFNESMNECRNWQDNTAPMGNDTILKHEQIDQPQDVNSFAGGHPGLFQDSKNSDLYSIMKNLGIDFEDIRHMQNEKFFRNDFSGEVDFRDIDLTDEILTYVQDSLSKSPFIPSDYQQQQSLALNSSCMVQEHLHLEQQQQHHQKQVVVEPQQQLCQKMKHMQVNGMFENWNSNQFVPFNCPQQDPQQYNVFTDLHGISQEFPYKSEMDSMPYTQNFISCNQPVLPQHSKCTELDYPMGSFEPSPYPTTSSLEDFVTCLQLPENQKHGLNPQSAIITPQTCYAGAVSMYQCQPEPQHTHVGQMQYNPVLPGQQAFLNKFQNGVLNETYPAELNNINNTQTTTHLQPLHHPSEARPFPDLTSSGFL
Chain of Peroxisome proliferator-activated receptor delta (Homo sapiens) (Q03181 whole entry, looked up): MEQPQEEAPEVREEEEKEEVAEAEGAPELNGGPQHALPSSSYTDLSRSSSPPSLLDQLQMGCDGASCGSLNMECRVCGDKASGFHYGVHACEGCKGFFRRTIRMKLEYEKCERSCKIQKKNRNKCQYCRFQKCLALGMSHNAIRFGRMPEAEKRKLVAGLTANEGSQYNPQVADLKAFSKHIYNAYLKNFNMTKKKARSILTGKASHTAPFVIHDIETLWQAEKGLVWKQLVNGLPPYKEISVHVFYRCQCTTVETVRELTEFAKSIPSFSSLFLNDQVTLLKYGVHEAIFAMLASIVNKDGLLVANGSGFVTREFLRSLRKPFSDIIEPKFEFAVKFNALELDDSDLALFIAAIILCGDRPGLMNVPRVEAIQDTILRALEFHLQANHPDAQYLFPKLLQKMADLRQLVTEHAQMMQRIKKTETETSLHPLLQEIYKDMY
Chain of Bile acid receptor (Homo sapiens) (Q96RI1 whole entry, looked up): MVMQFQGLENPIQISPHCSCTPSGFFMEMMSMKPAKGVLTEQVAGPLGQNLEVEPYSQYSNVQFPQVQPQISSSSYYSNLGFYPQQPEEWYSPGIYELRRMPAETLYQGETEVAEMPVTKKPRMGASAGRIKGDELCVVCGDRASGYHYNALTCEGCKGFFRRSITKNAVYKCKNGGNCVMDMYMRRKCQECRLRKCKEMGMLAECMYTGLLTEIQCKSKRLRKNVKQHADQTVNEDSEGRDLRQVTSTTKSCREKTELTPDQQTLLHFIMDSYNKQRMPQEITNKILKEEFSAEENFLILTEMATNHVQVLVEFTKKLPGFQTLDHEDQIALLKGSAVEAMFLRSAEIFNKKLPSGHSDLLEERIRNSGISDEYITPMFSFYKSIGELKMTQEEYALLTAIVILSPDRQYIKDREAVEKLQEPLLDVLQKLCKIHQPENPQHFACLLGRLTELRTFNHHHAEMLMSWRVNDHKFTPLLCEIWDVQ

Take `CN(C)Cc1ccccc1O`: the Potency result in [1], in test [2], in [3], in test [4], in test [5] and in [6] was “inactive” each time. The Potency result in test [7], in test [8], in test [9], in [10], in test [11] and in test [12] was “inactive” each time. Besides, the Potency result in test [13], in [14], in [15], in test [16], in test [17] and in test [18] was “inactive” throughout.

`C#C[C@]1(OC(C)=O)CC[C@H]2[C@@H]3CCC4=C[C@@H](OC(C)=O)CC[C@@H]4[C@H]3CC[C@@]21C`: the Potency result in test [1], in [2], in test [3], in [4], in test [19] and in test [7] was “inactive” in each case. The Potency entry in [8], in test [9], in test [11], in test [13], in [14] and in [16] was “inactive” each time. The Potency result in test [17] is “inactive”. Further, in test [6], the Potency was 26.6 µM (active).

Turning to `CCC(C)n1ncn(-c2ccc(N3CCN(c4ccc(OC[C@H]5CO[C@](Cn6cncn6)(c6ccc(Cl)cc6Cl)O5)cc4)CC3)cc2)c1=O` (some centres undefined), the Potency entry in test [1], in test [2], in test [3], in test [4], in test [5] and in test [19] was “inactive” each time. The Potency result in [7], in test [8], in test [11], in test [13], in [16] and in test [17] was “inactive” in each case. The Potency result in test [18] is “inactive”. Besides, in test [12], the Potency is 2.11 µM (active).

Take `O=[N+]([O-])c1cccc(C(F)(F)F)c1`: the Potency entry in test [1], in [2], in [3], in test [4], in test [19] and in [6] was “inactive” in each case. In addition, the Potency entry in [7], in test [8], in [10], in test [11], in test [12] and in test [13] was “inactive” each time. For the same compound, the Potency entry in test [14], in test [16], in [17] and in test [18] was “inactive” each time.

Turning to `COC(=O)c1ccccc1OC`, the Potency entry in test [1], in test [2], in [3], in test [4], in [19] and in test [6] was “inactive” throughout. For the same compound, the Potency entry in [7], in test [8], in [10], in test [11], in test [12] and in test [13] was “inactive” throughout. The Potency entry in [20], in test [14], in [15] and in test [16] was “inactive” each time.

Regarding `OC/C=C/CO`, the Potency entry in test [1], in test [2], in test [3], in test [4], in test [5] and in test [7] was “inactive” throughout. Further, the Potency entry in [8], in test [9], in [10], in test [11], in [12] and in test [13] was “inactive” throughout. Also, the Potency result in [16], in test [17] and in test [18] was “inactive” throughout. The Potency in test [6] is 21.6 µM (active).

On to `CC(C)NC[C@@H](O)COc1ccc(CC(N)=O)cc1`, for which the Potency entry in test [1], in test [2], in test [3], in test [4], in test [19] and in [6] was “inactive” each time. In addition, the Potency result in test [7], in [8], in test [9], in test [10], in test [14] and in test [16] was “inactive” each time. Also, the Potency entry in [17] and in [18] was “inactive” each time.

As to `Cc1c(C)c2c(c(C)c1OC(=O)c1cccnc1)CC[C@@](C)(CCC[C@H](C)CCC[C@H](C)CCCC(C)C)O2`, the Potency entry in [1], in test [2], in test [3], in [4], in test [19] and in test [6] was “inactive” each time. For the same compound, the Potency entry in test [7], in test [8], in test [10], in test [11], in [12] and in [13] was “inactive” each time. Also, the Potency entry in test [14], in test [16], in [17] and in [18] was “inactive” throughout.

As to `Cc1ccc(C(=O)O)cc1`, the Potency result in test [1], in [2], in test [3], in test [4], in test [19] and in [6] was “inactive” in each case. Also, the Potency entry in test [7], in test [8], in test [9], in [10], in [11] and in [13] was “inactive” throughout. Besides, the Potency result in [14], in [15] and in test [16] was “inactive” in each case.
